Values joined by “and” are separate entries in the source; they are usually repeats but may differ in a detail not shown here. Equal values may be shown once. Results filed as inconclusive are left out. Active and inactive are the calls of the source. Unless noted, calls follow the shape of the dose curve; as a rule, active = well fitted curve in the direction sought with a large enough effect; inconclusive = small, poorly fitted or top-dose-only effect, or another doubt; inactive = no such curve, though single readings can be large; an effect the other way counts as inactive or inconclusive.

Test [1] can be described thus: qHTS profiling for inhibitors of Plasmodium falciparum (3D7) proliferation (AID 743322).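 Also: infected erythrocytes exposed to compound for 72 h before lysis; 100% = DMSO vehicle wells and 0% = 0.29 µM artemisinin.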 As to conditions: P. falciparum 3D7 proliferation; at 28.7 µM (top of the series). In outline:
(§1)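 Parasite DNA was quantified by SYBR Green I fluorescence (ex 485, em 535 nm) after overnight lysis in saponin/Triton buffer at room temperature. Cultures at 0.3% parasitemia and 2.5% hematocrit were first exposed to compound for 72 h at 37 C; signals were normalised to artemisinin (0.29 uM) and vehicle wells.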

A short description of test [2]: qHTS profiling for inhibitors of Plasmodium falciparum (DD2) proliferation (AID 743323; call rule not given here). As to conditions: lower = more inhibition; at 28.7 µM (top of the series). In outline: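 1536-well qHTS; infected RBCs 0.3% parasitemia/2.5% Hct final; cpd 72 h 37 C 5% CO2; lysis buffer + SYBR Green I, o/n RT dark; FI 485/535; norm. to 0.29 uM artemisinin and DMSO, plate-stack corrected.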
(In general: qHTS replaces the single test concentration by a dilution series.)

Test [3] in a line: qHTS profiling for inhibitors of Plasmodium falciparum (HB3) proliferation (AID 743324).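 Also: 100% = DMSO vehicle wells and 0% = artemisinin-treated control wells.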 As to conditions: Plasmodium falciparum HB3 blood-stage proliferation; at 28.7 µM (top of the series). The gist of the method: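 SYBR Green fluorescence (485 ex/535 em) of lysed cultures, incubated overnight at room temperature in the dark, quantifies parasite DNA. Infected erythrocytes at 0.3% parasitemia and 2.5% hematocrit were exposed 72 h; values normalized to DMSO and 0.29 uM artemisinin controls.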

Test [4] is described as follows: qHTS profiling of the MIPE4 collection as inhibitors of Plasmodium falciparum (3D7) proliferation (AID 743344; call rule not given here;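 also: scaled between DMSO vehicle wells and 0.29 µM artemisinin as full inhibition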). The following applies: P. falciparum 3D7 in erythrocytes, SYBR Green DNA fluorescence, 72 h; at 28.5 µM (top of the series). The gist of the method: as §1
A short description of test [5]: qHTS profiling of the MIPE4 collection as inhibitors of Plasmodium falciparum (DD2) proliferation (AID 743345; call rule not given here). The following applies: P. falciparum Dd2 in erythrocytes, SYBR Green DNA, 72 h; at 28.5 µM (top of the series). The gist of the method:
as §1

Test [6] can be described thus: qHTS profiling of the MIPE4 collection as inhibitors of Plasmodium falciparum (DD2) proliferation (Rep 2) (AID 743346; call rule not given here). As to conditions: P. falciparum Dd2 in erythrocytes, SYBR Green DNA, 72 h; at 28.5 µM (top of the series). In outline:
as §1

The nature of test [7]: qHTS profiling of the MIPE4 collection as inhibitors of Plasmodium falciparum (HB3) proliferation (AID 743347; call rule not given here;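 also: plate controls were DMSO vehicle wells for no effect and artemisinin wells for full effect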). The following applies: P. falciparum HB3 in erythrocytes, SYBR Green DNA, 72 h; at 28.5 µM (top of the series). In outline: as §1
Test [8] can be described thus: qHTS Assay for Identification of Small Molecule Antagonists for Thrombopoietin (TPO) Signaling Pathway (AID 918). Also: potency is read from the fitted curve at half-maximal effect; nearly all actives have a fitted effect of over 60% in size. As to conditions: TPO-dependent cell signaling reporter, antagonist mode. In outline:
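Luminescence read-out: GPIIb-promoter luciferase in Ba/F3 cells carrying human TPO receptor. Compounds added with 26 pM TPO (EC50), 24 hrs, 37 C, 5% CO2; cells deprived of IL-3 overnight beforehand. Inhibition of signal scored.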

In test [9] the target is Muscarinic acetylcholine receptor M1 (Rattus norvegicus) (UniProt P08482). Nature of the test: qHTS Assay for Antagonists of Acetylcholine Muscarinic M1 Receptor: Kinetic Measurement of Intracellular Calcium Response (AID 943). Also: nearly all actives have a fitted effect of over 75% in size. The gist of the method: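 Read-out: peak over basal Fluo-4 fluorescence, kinetic at 1 Hz for 4 min after EC80 carbachol (100 nM final). Rat M1-CHO cells, dye loaded 1 h at 37C, compound added 10 min before agonist.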
Sequence of Muscarinic acetylcholine receptor M1 (Rattus norvegicus) (P08482 whole entry, looked up): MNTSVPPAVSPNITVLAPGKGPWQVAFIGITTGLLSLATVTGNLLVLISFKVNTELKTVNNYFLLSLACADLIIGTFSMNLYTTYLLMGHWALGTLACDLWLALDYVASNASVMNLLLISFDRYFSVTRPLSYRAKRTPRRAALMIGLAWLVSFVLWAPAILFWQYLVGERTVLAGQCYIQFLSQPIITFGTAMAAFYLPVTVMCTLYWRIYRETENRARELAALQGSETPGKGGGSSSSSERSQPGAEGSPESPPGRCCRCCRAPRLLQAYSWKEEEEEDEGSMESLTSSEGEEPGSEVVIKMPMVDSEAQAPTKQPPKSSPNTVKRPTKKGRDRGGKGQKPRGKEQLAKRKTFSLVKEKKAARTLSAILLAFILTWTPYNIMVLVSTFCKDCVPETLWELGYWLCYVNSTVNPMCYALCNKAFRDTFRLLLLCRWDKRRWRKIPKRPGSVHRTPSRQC

The target of test [10] is Pyruvate kinase PKM (Homo sapiens) (UniProt P14618). Nature of the test: qHTS Assay for Activators of Human Muscle Pyruvate Kinase (AID 954; active = well fitted curve in the direction sought with a large enough effect, not every such curve was filed as active;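 also: 0% = uninhibited enzyme and -100% = no enzyme or full thiadiazolimine inhibition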). The gist of the method:
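PKM2, human, >95% pure, 0.1 nM; PEP 0.5 mM (Km), ADP 0.1 mM; 50 mM imidazole pH 7.2, 50 mM KCl, 0.01% Tween 20, 0.05% BSA; 1 h RT; luciferase luminescence readout.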

The nature of test [11]: qHTS Assay for Identification of Small Molecule Agonists for Thrombopoietin (TPO) Signaling Pathway (AID 917). Also: % is scaled to controls: 0 for no effect and ±100 for the full control effect. The gist of the method: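 Luciferase reporter (Glycoprotein IIb promoter) in IL-3-deprived Ba/F3 cells carrying human TPO receptor; compounds co-added with 26 pM TPO, incubated 24 h, 37 C. Steadylite luminescence measured after 10 min.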
Test [12] addresses Muscarinic acetylcholine receptor M1 (Rattus norvegicus) (UniProt P08482). As to the kind of experiment: qHTS Assay for Antagonists of Acetylcholine Muscarinic M1 Receptor: Measurement of IP-One Response (AID 944). Also: nearly all actives have a fitted effect of over 75% in size. In outline: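 Read-out: HTRF competition between d2-IP1 and Eu-cryptate anti-IP1 antibody, emission 620 and 665 nm. Stimulus was carbachol, EC80 (200 nM), for 30 min in M1-CHO cells (rat receptor), after 10 min compound pre-treatment.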

For test [13], the target named is Lysosomal acid glucosylceramidase (Homo sapiens) (UniProt P04062). As to the kind of experiment: Glucocerebrosidase-p2 (AID 348; in the data active = potency below about 10 µM; also: potency is read from the fitted curve at half-maximal effect). As to conditions: purified GBA, blue fluorogenic substrate, 40 min. In outline:
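Normal human glucocerebrosidase (0.2 nM) with blue fluorogenic substrate (80 uM final) in citrate/phosphate pH 5.9 with 10mM sodium taurocholate, 0.01% tween-20; 40 min RT, NaOH/glycine stop; fluorescence Ex 365/Em 440; AC50 from a titration from 0.6 nM upwards.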

A short description of test [14]: Stat Signaling Pathway (AID 446; active = well fitted curve in either direction with a large enough effect, not every such curve was filed as active;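 also: ME-180 cervical cancer cells given 40 pM IL-6 alongside compound; SIE-controlled beta-lactamase reporter measured as 460/530 nm FRET emission ratio; % is scaled to controls: 0 for no effect and ±100 for the full control effect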). As to conditions: ME-180 (cervical carcinoma) SIE beta-lactamase reporter, IL-6 stimulated, 5 h. The gist of the method: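 Emission at 460 and 530 nm (excitation 405 nm) reports SIE-controlled beta-lactamase in ME-180 cells. Cells received compound with 40 pM IL-6 for 5 hrs at 37 C; data scaled between 300 pM IL-6 and 125 nM JAK-inhibitor controls.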

Test [15] can be described thus: Confirmatory qHTS for small molecule stabilizers of the endoplasmic reticulum resident proteome: Secreted ER Calcium Modulated Protein (SERCaMP) assay (AID 1508628). Also: potency is read from the fitted curve at half-maximal effect; nearly all actives have a fitted effect of over 40% in size. In outline: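 GLuc-SERCaMP-expressing SH-SY5Y cells, pretreated 16 h with compound, are challenged with thapsigargin to empty ER calcium stores; after 4 h, coelenterazine is added directly to the medium and luminescence is imaged.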

For test [16], the target named is Cytochrome P450 2D6 (Homo sapiens) (UniProt P10635). Nature of the test: Cytochrome P450 family 2 subfamily D member 6 (CYP2D6) small molecule antagonists: luciferase biochemical (cell-free) qHTS assay (AID 1645840; active = well fitted curve in the direction sought with a large enough effect in the repeat runs; an effect the other way counts as inactive or inconclusive; also: potency is read from the fitted curve at half-maximal effect; nearly all actives have a fitted effect of over 55% in size). In outline:
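P450-Glo CYP2D6 system: proluciferin substrate converted by enzyme to luciferin, read by luminescence proportional to activity. Enzyme-substrate mix with compound 10 min at room temperature, then NADPH regeneration 1 h before detection reagent.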

Test [17] has as its target Tyrosyl-DNA phosphodiesterase 1 (Homo sapiens) (UniProt Q9NUW8). As to the kind of experiment: Confirmation Assay for Inhibitors of Tyrosyl-DNA Phosphodiesterase (TDP1) (AID 489007). Also: potency is read from the fitted curve at half-maximal effect; nearly all actives have a fitted effect of over 40% in size. The following applies: recombinant human TDP1 enzymatic activity, dose-response. The gist of the method:
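AlphaScreen read-out: streptavidin donor and anti-FITC acceptor beads (10 ug/ml) bind intact substrate, so Tdp1 removal of tyrosine-FITC lowers signal. Enzyme 1 nM, substrate 15 nM, 5 min reaction at room temperature after 15 min compound preincubation.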

Test [18] has as its target Rap guanine nucleotide exchange factor 4 (Homo sapiens) (UniProt Q8WZA2). Nature of the test: Confirmatory qHTS for agonist of cAMP-regulated guanine nucleotide exchange factor 4 (EPAC2) (AID 1645884).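 Also: nucleotide exchange releases bodipy-GDP from Rap1 and this lowers its fluorescence; % is scaled to controls: 0 for no effect and ±100 for the full control effect; nearly all actives have a fitted effect of over 65% in size.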
Test [19] concerns the target Calcium and integrin-binding protein 1 (Homo sapiens) (UniProt Q99828). As to the kind of experiment: Primary qHTS for Identification of Calcium Integrin Binding Protein 1 (CIB1) Competitor (AID 1508620).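 Also: GST tagged CIB1 binding a fluorescein labelled alphaIIb integrin peptide tracer; top concentration of the series differs between compounds; % is scaled to controls: 0 for no effect and ±100 for the full control effect.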 In outline:
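CIB1-GST (1 uM final) and compound incubated 15 min at room temperature before adding FITC-alphaIIb peptide tracer (100 nM final). Competition for binding read by fluorescence polarization (ex 480, em 540) after another 15 min at room temperature.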

The target in test [20] is Rap guanine nucleotide exchange factor 3 (Homo sapiens) (UniProt O95398). Nature of the test: Confirmatory qHTS for agonist of cAMP-regulated guanine nucleotide exchange factor 3 (EPAC1) (AID 1645881).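 Also: EPAC1 catalysed release of BODIPY-GDP from Rap1B seen as fluorescence loss; 100% = effect of cAMP agonist control; nearly all actives have a fitted effect of over 75% in size.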
Sequence of Rap guanine nucleotide exchange factor 3 (Homo sapiens) (O95398 whole entry, looked up): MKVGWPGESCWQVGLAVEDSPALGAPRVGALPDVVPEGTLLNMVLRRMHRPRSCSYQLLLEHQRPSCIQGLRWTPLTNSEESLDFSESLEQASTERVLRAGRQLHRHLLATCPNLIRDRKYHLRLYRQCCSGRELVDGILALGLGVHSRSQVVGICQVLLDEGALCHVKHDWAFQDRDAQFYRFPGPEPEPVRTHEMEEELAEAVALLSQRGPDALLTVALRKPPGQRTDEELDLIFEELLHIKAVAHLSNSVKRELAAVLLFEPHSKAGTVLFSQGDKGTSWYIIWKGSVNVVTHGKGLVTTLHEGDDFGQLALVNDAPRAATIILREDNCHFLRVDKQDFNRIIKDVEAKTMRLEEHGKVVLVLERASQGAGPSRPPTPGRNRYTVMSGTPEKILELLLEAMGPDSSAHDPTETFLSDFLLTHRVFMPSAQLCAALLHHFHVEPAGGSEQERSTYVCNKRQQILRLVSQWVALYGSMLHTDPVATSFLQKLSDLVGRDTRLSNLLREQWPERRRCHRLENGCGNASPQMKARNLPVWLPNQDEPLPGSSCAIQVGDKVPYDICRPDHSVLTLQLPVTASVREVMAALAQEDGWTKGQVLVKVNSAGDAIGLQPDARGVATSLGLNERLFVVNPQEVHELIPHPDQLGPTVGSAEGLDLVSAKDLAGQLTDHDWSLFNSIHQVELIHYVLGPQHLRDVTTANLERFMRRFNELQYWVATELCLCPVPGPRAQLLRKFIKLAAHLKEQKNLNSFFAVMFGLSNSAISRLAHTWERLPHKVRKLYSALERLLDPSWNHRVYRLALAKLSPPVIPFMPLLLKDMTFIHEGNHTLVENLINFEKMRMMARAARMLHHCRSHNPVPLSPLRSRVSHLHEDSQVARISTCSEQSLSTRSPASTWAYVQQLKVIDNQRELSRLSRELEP

Sequence of Tyrosyl-DNA phosphodiesterase 1 (Homo sapiens) (Q9NUW8 whole entry, looked up): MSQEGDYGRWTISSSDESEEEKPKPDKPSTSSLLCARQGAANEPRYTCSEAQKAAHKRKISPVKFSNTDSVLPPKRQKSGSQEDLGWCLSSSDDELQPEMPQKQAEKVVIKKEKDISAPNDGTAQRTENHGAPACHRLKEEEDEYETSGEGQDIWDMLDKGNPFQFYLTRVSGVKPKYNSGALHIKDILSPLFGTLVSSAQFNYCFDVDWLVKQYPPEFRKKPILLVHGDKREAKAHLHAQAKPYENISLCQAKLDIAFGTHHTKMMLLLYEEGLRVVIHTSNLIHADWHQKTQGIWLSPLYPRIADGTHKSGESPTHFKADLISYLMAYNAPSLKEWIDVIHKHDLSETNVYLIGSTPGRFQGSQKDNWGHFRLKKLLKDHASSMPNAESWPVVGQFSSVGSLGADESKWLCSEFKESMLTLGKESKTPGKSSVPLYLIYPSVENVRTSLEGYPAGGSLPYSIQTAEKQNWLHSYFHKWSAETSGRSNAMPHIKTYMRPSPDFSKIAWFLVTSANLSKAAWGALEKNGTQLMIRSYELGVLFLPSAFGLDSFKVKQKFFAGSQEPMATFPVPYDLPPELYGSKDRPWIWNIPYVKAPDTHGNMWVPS
Sequence of Rap guanine nucleotide exchange factor 4 (Homo sapiens) (Q8WZA2 whole entry, looked up): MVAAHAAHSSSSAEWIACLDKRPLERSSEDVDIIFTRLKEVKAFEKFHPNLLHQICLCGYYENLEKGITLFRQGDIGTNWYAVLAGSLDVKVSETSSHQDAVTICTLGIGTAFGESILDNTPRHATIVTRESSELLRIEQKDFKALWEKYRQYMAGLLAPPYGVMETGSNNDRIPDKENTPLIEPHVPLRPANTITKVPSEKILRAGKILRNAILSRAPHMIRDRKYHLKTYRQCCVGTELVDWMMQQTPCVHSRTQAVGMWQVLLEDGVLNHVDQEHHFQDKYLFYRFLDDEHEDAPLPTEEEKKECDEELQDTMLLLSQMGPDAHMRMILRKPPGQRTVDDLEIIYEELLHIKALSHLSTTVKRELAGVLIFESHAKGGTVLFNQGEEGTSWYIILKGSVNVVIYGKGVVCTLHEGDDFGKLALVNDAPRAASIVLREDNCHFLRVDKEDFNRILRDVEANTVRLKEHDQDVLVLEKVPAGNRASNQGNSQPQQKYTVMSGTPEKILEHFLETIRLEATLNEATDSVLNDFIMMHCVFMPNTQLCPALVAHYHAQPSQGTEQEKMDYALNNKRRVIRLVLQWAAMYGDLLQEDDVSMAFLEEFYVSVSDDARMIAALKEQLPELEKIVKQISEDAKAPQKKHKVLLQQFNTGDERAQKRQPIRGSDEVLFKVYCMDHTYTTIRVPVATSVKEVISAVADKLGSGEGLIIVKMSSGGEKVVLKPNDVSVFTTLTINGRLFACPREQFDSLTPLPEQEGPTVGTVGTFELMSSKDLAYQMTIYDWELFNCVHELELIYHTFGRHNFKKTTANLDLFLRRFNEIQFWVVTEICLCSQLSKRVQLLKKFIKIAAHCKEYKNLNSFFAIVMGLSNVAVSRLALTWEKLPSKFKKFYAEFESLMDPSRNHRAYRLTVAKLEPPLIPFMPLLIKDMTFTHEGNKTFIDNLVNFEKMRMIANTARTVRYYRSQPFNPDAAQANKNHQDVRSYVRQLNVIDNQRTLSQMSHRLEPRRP
Sequence of Calcium and integrin-binding protein 1 (Homo sapiens) (Q99828 whole entry, looked up): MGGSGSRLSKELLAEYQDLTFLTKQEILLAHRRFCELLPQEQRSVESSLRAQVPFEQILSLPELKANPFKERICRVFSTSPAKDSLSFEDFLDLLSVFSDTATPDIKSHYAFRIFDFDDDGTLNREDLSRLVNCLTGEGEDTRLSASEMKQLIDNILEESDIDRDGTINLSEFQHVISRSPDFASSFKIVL
Sequence of Pyruvate kinase PKM (Homo sapiens) (P14618 whole entry, looked up): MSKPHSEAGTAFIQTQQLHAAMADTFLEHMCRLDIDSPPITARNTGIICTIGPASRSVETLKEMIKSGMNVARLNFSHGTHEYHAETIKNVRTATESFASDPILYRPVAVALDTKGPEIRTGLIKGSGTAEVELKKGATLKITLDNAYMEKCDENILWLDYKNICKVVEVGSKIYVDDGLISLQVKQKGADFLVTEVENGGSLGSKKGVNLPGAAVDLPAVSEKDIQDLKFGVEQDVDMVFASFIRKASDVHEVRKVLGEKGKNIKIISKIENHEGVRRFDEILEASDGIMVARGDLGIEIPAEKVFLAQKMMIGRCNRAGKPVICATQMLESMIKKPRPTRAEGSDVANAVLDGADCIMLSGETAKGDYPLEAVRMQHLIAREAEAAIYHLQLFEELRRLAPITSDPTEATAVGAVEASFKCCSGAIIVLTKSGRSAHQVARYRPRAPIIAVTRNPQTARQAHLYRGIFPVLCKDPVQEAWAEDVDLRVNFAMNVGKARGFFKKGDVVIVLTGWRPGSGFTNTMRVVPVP
Sequence of Cytochrome P450 2D6 (Homo sapiens) (P10635 whole entry, looked up): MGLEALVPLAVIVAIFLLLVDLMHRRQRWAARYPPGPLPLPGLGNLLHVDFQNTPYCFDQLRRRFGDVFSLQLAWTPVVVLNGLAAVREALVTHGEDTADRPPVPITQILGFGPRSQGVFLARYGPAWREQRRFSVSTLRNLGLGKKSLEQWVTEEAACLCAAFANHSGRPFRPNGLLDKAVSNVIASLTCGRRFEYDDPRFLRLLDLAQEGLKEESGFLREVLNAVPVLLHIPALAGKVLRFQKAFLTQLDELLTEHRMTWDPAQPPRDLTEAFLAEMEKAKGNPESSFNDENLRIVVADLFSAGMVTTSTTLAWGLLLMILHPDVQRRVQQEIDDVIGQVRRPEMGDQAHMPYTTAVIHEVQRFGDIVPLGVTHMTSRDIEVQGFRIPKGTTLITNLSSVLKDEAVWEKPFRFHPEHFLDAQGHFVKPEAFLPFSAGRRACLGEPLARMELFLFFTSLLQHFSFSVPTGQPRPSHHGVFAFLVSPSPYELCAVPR
Sequence of Lysosomal acid glucosylceramidase (Homo sapiens) (P04062 whole entry, looked up): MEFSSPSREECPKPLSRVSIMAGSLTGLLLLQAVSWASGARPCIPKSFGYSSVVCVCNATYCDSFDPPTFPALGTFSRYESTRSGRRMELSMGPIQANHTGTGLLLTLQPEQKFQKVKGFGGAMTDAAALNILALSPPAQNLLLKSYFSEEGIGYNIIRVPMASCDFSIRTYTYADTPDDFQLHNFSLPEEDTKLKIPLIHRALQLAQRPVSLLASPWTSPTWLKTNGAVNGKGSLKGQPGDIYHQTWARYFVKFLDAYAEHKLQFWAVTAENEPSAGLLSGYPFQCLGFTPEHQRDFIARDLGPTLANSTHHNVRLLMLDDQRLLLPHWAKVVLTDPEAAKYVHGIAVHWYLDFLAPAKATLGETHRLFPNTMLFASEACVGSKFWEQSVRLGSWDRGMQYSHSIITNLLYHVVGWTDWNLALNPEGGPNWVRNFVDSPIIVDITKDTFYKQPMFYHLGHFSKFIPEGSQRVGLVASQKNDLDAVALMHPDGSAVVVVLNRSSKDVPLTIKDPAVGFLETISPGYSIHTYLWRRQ

In the case of `CC(C)N=C(N)N=C(N)Nc1ccc(Cl)cc1`, the remaining parasite growth % (stronger effect = lower value) in test [1] was -0.519%. This compound returned an activity, percent of control in [2] of 0.237%. Also, the remaining proliferation (% of control), lower = more inhibition in test [3] was found to be 0.187%. This compound showed a parasite growth, % of DMSO control in test [4] of 5.61%. The same compound registered a parasite growth remaining, % of DMSO control (lower = more inhibition) in test [5] of 7.67%. The same compound registered a parasite growth, % of control (lower = inhibition) in [6] of 12.7%. The compound also yielded a growth, % of control in test [7] of 3.71%.
`CCCCCCCCCCCCC/C=C\[C@@H](O)[C@@H](N)CO`: the Potency in test [8] was 10 µM (active). In addition, the Potency entry in test [9] was “inactive”. The compound was classed as inactive in [10].
As to `C[C@@H]1CNCCN1S(=O)(=O)c1cccc2cnccc12`, the Potency result in [11], in test [9] and in test [12] was “inactive” each time. The outcome in test [10] was inactive.
For the compound `O=C(O)c1c(Br)c(Br)c(Br)c(Br)c1C1c2ccc(O)cc2Oc2cc(O)ccc21`, the Potency in test [13] is 7.36 µM (active).
Turning to `COc1cc(-c2ccc(N=Nc3ccc4c(S(=O)(=O)O)cc(S(=O)(=O)O)c(N)c4c3O)c(OC)c2)ccc1N=Nc1ccc2c(S(=O)(=O)O)cc(S(=O)(=O)O)c(N)c2c1O`, the activity, negative = inhibition in test [14] (at 17.2 µM (top of the series)) is -15.7% (inactive). The Potency in [15] was 28.2 µM (active).
Take `O=C1c2ccc(O)c(O)c2C(=O)c2c(O)ccc(O)c21`: the Potency in test [16] was 21.3 µM (active).
Consider `N#C/C(=C\c1ccc(-c2ccc(Cl)c(C(=O)O)c2)o1)c1nc2ccccc2[nH]1`, for which the Potency in [17] was 112 µM (active). Moreover, the result in test [18] was inactive.
As for `COc1ccc2c(c1)Oc1nc(-c3ccc(C)s3)nc(SCC(=O)Nc3cccc(C(=O)O)c3)c1C2`, the result in [19] was inactive.
Consider `COc1ccc(NS(=O)(=O)c2ccc3c(c2)[C@H]2C=CC[C@H]2[C@@H](c2ccc(C(=O)O)cc2)N3)cc1`, for which the outcome in [20] and in test [18] was inactive.
As to `O=C(OCC#CCSc1nnc(-c2cccc3ccccc23)o1)c1sc2ccccc2c1Cl`, the result in [19] was inactive.
Take `O=C(Nc1cc(C(=O)Nc2ccc(S(=O)(=O)O)cc2S(=O)(=O)O)cc(C(=O)Nc2ccc(S(=O)(=O)O)cc2S(=O)(=O)O)c1)Nc1cc(C(=O)Nc2ccc(S(=O)(=O)O)cc2S(=O)(=O)O)cc(C(=O)Nc2ccc(S(=O)(=O)O)cc2S(=O)(=O)O)c1`: the activity, negative = inhibition in test [14] (at 38 µM (top of the series)) was -91.7% (active). Besides, the Potency entry in [11] and in test [12] was “inactive” throughout. Further, the Potency in [17] was 316 nM (active) and 1.26 µM (active).
Regarding `O=C(Nc1ccccc1C(=O)OCc1cc(=O)n2c3c(sc2n1)CCCC3)c1ccc(F)cc1`, the result in [20] was inactive.
As for `Cc1ccc(Nc2nnc(-c3ccc(C)c(S(=O)(=O)NCc4nc5ccccc5[nH]4)c3)c3ccccc23)cc1`, the Potency in test [16] is 6.01 µM (active).

Values taken from PubChem BioAssay (NCATS).
